# Out of some 220,000 compounds screened, about 2,300 (1%) were called active. Roughly 6% stayed inconclusive and do not appear here. This is one part of a sample in which actives are shown more often than they occur. Values without a mark were called inactive. The call rests on the fitted dose curve; in most records, active means well fitted inhibition curve with a large enough effect; inconclusive means small, poorly fitted or top-dose-only effect, or effect the other way; inactive means no such curve, though single readings can be large or run the other way.
# Molecular target: Neuropeptide S receptor (Homo sapiens) (UniProt Q6W5P4)
# Assay: qHTS Assay for Antagonists of the Neuropeptide S Receptor: cAMP Signal Transduction; further: nearly all actives have a fitted effect of over 50% in size
# Conditions: CHO-NPSR cells, cAMP TR-FRET, antagonist mode; series mostly up to 38.3 µM; activity change, negative = inhibition: at the top concentration
# On the % scale 0 is the no-effect control and ±100 the full control effect; potency means the concentration at half of the fitted maximal effect.
# Chain of Neuropeptide S receptor (Homo sapiens) (Q6W5P4 whole entry, looked up): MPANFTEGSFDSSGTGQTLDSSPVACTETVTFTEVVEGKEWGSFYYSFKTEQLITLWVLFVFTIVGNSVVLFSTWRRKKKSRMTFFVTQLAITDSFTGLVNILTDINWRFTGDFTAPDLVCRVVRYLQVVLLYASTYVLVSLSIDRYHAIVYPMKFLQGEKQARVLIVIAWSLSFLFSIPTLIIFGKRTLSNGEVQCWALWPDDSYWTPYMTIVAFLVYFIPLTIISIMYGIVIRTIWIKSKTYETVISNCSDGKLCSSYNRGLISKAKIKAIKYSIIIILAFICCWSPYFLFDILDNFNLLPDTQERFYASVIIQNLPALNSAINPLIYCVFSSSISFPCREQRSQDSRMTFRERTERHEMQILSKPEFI
Structure (SMILES),"activity change, negative = inhibition",Potency
Cn1cnc(S(=O)(=O)Nc2ccc3c(c2)OCCO3)c1,9.08%,
CC(=O)NC(=S)Nc1ccc(NC(=S)NC(=O)c2ccc([N+](=O)[O-])cc2)cc1,14.8%,
O=C(Nc1ccc(S(=O)(=O)Nc2nccs2)cc1)c1cccc(S(=O)(=O)N2CCOCC2)c1,3.35%,
COc1cc(C(CCN2CCN(c3ccccc3)CC2)c2c(OC)cc(OC)c3ccc(=O)oc23)cc(OC)c1OC (configuration not stated),,10 µM (active)
COc1ccc(C(=O)Cc2cnn(-c3ccccc3)c2)c(O)c1,-8.11% [at 46.1 µM],
COc1ccc(N2C(=O)c3ccccc3NC2c2ccc(OC)c(CN3CCOCC3)c2)cc1 (configuration not stated),-35.7%,
COc1ccc(NC(=O)C2=NNC(=O)CC2)cc1S(=O)(=O)N1CCCCC1,0.183%,
COc1ccc2cc1Oc1ccc(cc1)C[C@H]1c3cc(c(OC)cc3CCN1C)Oc1c(O)c(OC)cc3c1[C@H](C2)N(C)CC3,6.91%,
N#CC1=C(SCc2ccccc2)NC(=O)C(C#N)C12CCCC2 (configuration not stated),3.01% [at 46.1 µM],
CN1CCN(c2ccc(NC(=O)COc3ccc(Cl)cc3Cl)cc2)CC1,3.6% [at 7.67 µM],
O=C(Cn1cnc2ccccc2c1=O)Nc1cccc(S(=O)(=O)N2CCCCC2)c1,-8.02%,
COCCN(Cc1cc2cc3c(cc2nc1Cl)OCO3)C(=O)c1cccc(C)c1,-4.29%,
Cc1cc(-c2n[nH]c(=S)n2/N=C/C(Br)=C/c2ccccc2)n[nH]1,,3.98 µM (active)
O=C(NNC(=O)c1csc(-c2cccnc2)n1)Nc1ccc(Cl)cc1,-1.58%,
Cc1oc(C(N)=O)cc1COc1ccc(C(N)=O)cc1,11.4%,
O=C(CNCc1cccs1)Nc1cc(S(=O)(=O)N2CCCC2)ccc1Cl,-21.1%,
CCOC(=O)c1c(C)[nH]c(=S)c(C#N)c1-c1ccccc1,,7.94 µM (active)
C=CCn1c(N)c(C(=O)OCC(C)C)c2nc3ccccc3nc21,-1.13% [at 46.1 µM],
CC(=O)c1c(C)[nH]c(=S)c(C#N)c1-c1ccc(F)cc1,-16.5%,
O=C(NC(Nc1nc2ccc([N+](=O)[O-])cc2s1)(C(F)(F)F)C(F)(F)F)c1ccccc1,,3.98 µM (active)
Cc1cccc(-[n+]2c(-c3cccc(Br)c3)[nH]c3nc4ccccc4nc32)c1,,10 µM (active)
COc1ccc(NC(=O)CCN2C(=O)/C(=C/c3ccc4c(c3)OCO4)SC2=S)cc1,3.47%,
NC(=O)N/N=C\c1cccs1,14%,
CCCCCCCCCCCCC(NC(C)=O)(C(=O)OCC)C(=O)OCC,40.3%,
CCOC(=O)/C(=C\c1ccc([N+](=O)[O-])cc1)C(=O)c1cc(C(C)=O)c(Nc2ccccc2)s1,,7.94 µM (active)
O=C(O)C1CCN(c2ccc([N+](=O)[O-])cc2[N+](=O)[O-])CC1,1.93%,

Structure (SMILES),"activity change, negative = inhibition",Potency
Cc1cc(C)c(C#N)c(SCc2[nH]nc3c2C(c2ccccc2)C(C#N)=C(N)O3)n1 (configuration not stated),-18.8% [at 46.1 µM],
O=C(Nc1nc2ccc([N+](=O)[O-])cc2s1)c1ccncc1,-23.6%,
Cc1cccn2c(CNCC(C)Oc3cccnc3)c(C(=O)N3CCOCC3)nc12 (configuration not stated),15.1%,
CC1CCCCC1NC(=O)/C(C#N)=C/C=C/c1ccccc1[N+](=O)[O-] (configuration not stated),,10 µM (active)
COC(C[C@H](O)CC(=O)COCc1ccccc1)OC,19.4%,
COc1ccc(CCNC(=O)C(=O)NCC2CCNCC2)cc1OC,-20.8%,
Nc1ccc(N=Nc2ccccc2Cl)c(N)n1,-6.42%,
O=c1ccnc(Nc2ccc(Cl)cc2)[nH]1,1.3% [at 7.67 µM],
Cc1cc(C)c2[nH]c(=O)c(C(c3nnnn3Cc3ccc4c(c3)OCO4)N3CCCC3)cc2c1 (configuration not stated),-22.9% [at 46.1 µM],
Cc1nc2nc(SCC(=O)c3ccccc3)[nH]c2cc1Br,-26.3%,
Cc1ccc2cc(/C=N/Nc3ccc(C(=O)O)cc3)c(Cl)nc2c1,-22.4%,
Cc1ccccc1CSc1nnc(CCCCCNC(=O)OC(C)(C)C)o1,-26%,
Cc1ccc(C2C3=C(Nc4[nH]n(-c5ccccc5)c(=O)c42)c2ccccc2C3=O)cc1 (configuration not stated),-43.2%,
COc1ccc(C(CCN(Cc2ccc(OC)c(OC)c2)C(=O)CCl)c2ccccc2)cc1 (configuration not stated),,5.01 µM (active)
CCN(CC)CCC(c1cc(OC)c(OC)c(OC)c1)c1c(OC)cc(OC)c2c(-c3ccccc3)cc(=O)oc12 (configuration not stated),-24.9%,
CCOc1ccc(/C(O)=C2\C(=O)C(=O)N(c3ccc(OC)cc3)C2c2ccccc2[N+](=O)[O-])cc1 (configuration not stated),30.9%,
Cc1[nH]nc(-c2ccc(OCc3cnn(-c4ccccc4)c3)cc2O)c1Oc1ccc(Cl)cc1,,10 µM (active)
O=C(Nc1cccc(Cl)c1)c1cc([N+](=O)[O-])ccc1N1CCN(CCO)CC1,,10 µM (active)
CCC(=O)c1ccc(OCC(=O)Nc2ccc3nc(C)sc3c2)cc1,-3.19%,
N#Cc1c(NCCO)ccc([N+](=O)[O-])c1NCCO,8.09%,
CCc1nnc(NS(=O)(=O)c2ccc(NC(=S)NC(=O)c3cccs3)cc2)s1,27.6%,
CCCN(CCC)S(=O)(=O)c1ccc(C(=O)N2CC3CCC(CC3)C2)cc1,59.1%,
Cc1csc(Nc2ccc(Cl)cc2)[n+]1-c1ccc(Cl)cc1,,10 µM (active)
Cc1ccc(CSc2nnc(-c3cnccn3)n2C)cc1,25.9%,
O=C(NNC(=S)NC1CC2CCC1C2)c1ccc(Cl)cc1 (configuration not stated),-26.4%,
Cc1ccc(NC(=O)/C(=C/c2ccc([N+](=O)[O-])cc2)NC(=O)c2ccccc2)cc1,7.14%,

Structure (SMILES),"activity change, negative = inhibition",Potency
O=C(O)c1cccnc1Sc1ncnc2sc3c(c12)CCC3,-3.47%,
C/C(=N\OCC(=O)O)c1ccc(Cl)cc1,9.86% [at 7.67 µM],
C/C=C(\C)C(=O)N1CC2(CC(c3cccc(NC(=O)CCCCC)c3)=NO2)C[C@@H]1C(N)=O (some centres not stated),15.3%,
O=C(/C=C/c1ccccc1[N+](=O)[O-])NCC1CCCO1 (configuration not stated),12.9%,
COc1cc(/C=C2/C(=O)NN(c3ccc(F)cc3)C2=O)cc([N+](=O)[O-])c1O,-10.9%,
Cc1ccc(/C=N/NC(=O)CSc2ccccn2)o1,-14.8%,
Cc1cccc(NC(=O)c2cc([N+](=O)[O-])ccc2N2CCN(C)CC2)c1,-44.1%,
CC(C)Cn1c(N)c(C(=O)NCc2cccs2)c2nc3ccccc3nc21,,12.6 µM (active)
COCCN(CCOC)C(=S)Nc1ccccc1Cl,8.02%,
COc1cccc(OC)c1CN(C)C(=O)c1cnccc1C(F)(F)F,-16.3%,
Cc1cc(C)c(C2C3=C(Nc4c2c(C)nn4-c2ccccn2)c2ccccc2C3=O)c(C)c1 (configuration not stated),,10 µM (active)
N/C(=N\OC(=O)CCn1cccc(C(F)(F)F)c1=O)c1ccc(OC(F)(F)F)cc1,-8.1%,
Cn1cc(S(=O)(=O)NC(c2ccccc2)c2ccccc2)c(=O)n(C)c1=O,11.3%,
Cn1c(C(=O)O)ccc1S(=O)(=O)N(Cc1ccccc1)Cc1ccccc1,35.6%,
O=C(CCCl)Nc1ccc(S(=O)(=O)NCc2ccco2)cc1,9.32%,
Cc1cc(-c2nc(C)c(-c3nnc(SCC(=O)Nc4ccccc4)n3C)s2)no1,5.55%,
CCOc1ccc(-c2n[nH]c(C)c2-c2ccccn2)c(O)c1,-0.578%,
COC(=O)c1ccc(COc2ccc(/C=N/NC(=O)C(=O)Nc3ccc(OC)cc3)cc2OC)o1,7.97%,
O=C(CN1CCCCC1)Nc1ccccc1Cl,-3.09%,
COc1ccc(CCNC(=O)C(Sc2ccccn2)c2ccccc2)cc1OC (configuration not stated),-4.36%,
CC(=O)Nc1nc2ccccc2n1Cc1ccc(C)cc1,2.41%,
Cn1nnc(NC(=S)NC(=O)c2ccccc2)n1,20.6%,
C#CCO[C@@H]1C[C@H](n2cnc3c(=O)[nH]c(NC(=O)C(C)C)nc32)O[C@@H]1CO,10.8%,
Cn1c(S(=O)(=O)O)nc2ccccc21,22.2%,
N#C/C(=C1\CCCN1)c1nc(-c2ccccc2)cs1,-23.6% [at 46.1 µM],
Cc1ccc(NC(=O)C/C(N)=N/O)cc1Cl,-0.778% [at 7.67 µM],

Structure (SMILES),"activity change, negative = inhibition",Potency
Cc1ccc(S(=O)(=O)/N=C(/NC(=S)Nc2c(C)n(C)n(-c3ccccc3)c2=O)c2ccccc2)cc1,-10.6%,
N#C/C(=C\N1CCOCC1)S(=O)(=O)c1ccc(Cl)cc1,14.9%,
CCOC(=O)c1cc2c(=O)n3ccccc3nc2n(CC(C)C)c1=NC(=O)c1c(-c2c(F)cccc2Cl)noc1C,,3.98 µM (active)
O=C(O)CC12CC3CC(C1)CC(n1ncc(NCc4ccc(F)cc4)c(Cl)c1=O)(C3)C2,-4.32%,
Brc1ccc2ncnc(NCc3cccnc3)c2c1,48.1%,
O=C(NCc1ccccn1)c1cc(Br)ccc1Cl,7.75%,
COc1ccc(/C(O)=C2/C(=O)C(=O)N(c3nc(C)c(C)s3)C2c2ccco2)cc1 (configuration not stated),,10 µM (active)
CC1=NNC(=O)C1CCC(=O)N/N=C(\C)c1ccc(Cl)cc1 (configuration not stated),-8.4%,
O=C(NCC(c1cccs1)N1CCOCC1)c1cc(-c2ccccn2)nc2ccccc12 (configuration not stated),7.93%,
CC[C@@H](C)[C@@H](C(=O)N1CCN(C(=O)OC(C)(C)C)CC1)n1cc(CCC(=O)O)nn1,25.2%,
CC(C)Cn1c(CN(Cc2ccccc2)Cc2ccccc2)nc2c1c(=O)n(C)c(=O)n2C,,12.6 µM (active)
C=CCNC(=O)CSc1nc2scc(-c3ccco3)c2c(=O)n1CC=C,-7.73%,
C/C(=N/OC(=O)c1c(-c2c(F)cccc2Cl)noc1C)c1cnccn1,21.6%,
O=C(CC(O)(C(F)(F)F)C(F)(F)F)Nc1ccc(Cl)c(Cl)c1,,6.31 µM (active)
Cc1cc(C)cc(NC(=O)NC2CCN(CC(=O)Nc3cccc(Cl)c3C)CC2)c1,-25.3%,
COc1ccc(C(=O)N/N=C2\CCS(=O)(=O)c3ccc(F)cc32)cc1OC,-2.66%,
CCC(=O)NC(=S)Nc1ccc(NC(=O)c2ccco2)c(Cl)c1,-27.6%,
O=C(Nc1nnc(COc2ccccc2)s1)Nc1ccccc1F,14.2%,
NC(=S)Nc1c(Cl)cccc1Cl,7.17% [at 7.67 µM],
O=C1CCC(=O)N(O)CCCCCNC(=O)CCC(=O)N(O)CCCCCNC(=O)CCC(=O)N(O)CCCCCN1,15.4%,
Cc1ccc(NNC(=O)c2cccs2)cc1Cl,24%,
CCN1CCN(c2ccc([N+](=O)[O-])cc2C(=O)c2ccc(Cl)cc2)CC1,-24.6% [at 46.1 µM],
CC(OC(=O)c1ccc(NS(=O)(=O)c2ccc3[nH]c(=O)[nH]c3c2)cc1)C(=O)Nc1cccc(Cl)c1Cl (configuration not stated),-9.26%,
S=C(NCCc1ccccc1)Nc1ccccc1,-3.61%,

# Source: PubChem BioAssay AID1461 (National Center for Advancing Translational Sciences (NCATS), 2008)
